# Measurements from ChEMBL document CHEMBL3988442, “University of Dundee, Small-Polar-MMV Screening Library” (2021).
# Screen size: about 69,000 compounds; about 1,000 (1.4%) showed an effect of 50% or more. What follows is part of a selection rich in strong results, with near analogues and random picks from the rest.
# Test system: Leishmania donovani
# Experiment: Leishmania intramacrophage assay
# Format: functional, organism-based
# Design: scale not given: in the data most compounds retested in dose-response had high values
smiles,measurement,setting,value
COc1ccc(Cl)cc1CS(=O)(=O)Cc1nc(C)no1,Percent Effect,"30.3 µM, […]",60.61%
O=C(NCCN1CCOCC1)c1cc(-c2ccccc2Cl)[nH]n1,Percent Effect,"30.3 µM, […]",-6.582%
CC(C)c1noc(CN2CCN(C(=O)c3ccncc3F)CC2)n1,Percent Effect,30 µM,25.95%
O=C1C(N2CCN(c3ccc(O)cc3)CC2)CCN1C1CCOCC1 (stereo not given),Percent Effect,"30.3 µM, […]",-7.233%
O=C(Nc1ccc(CC(=O)N2CCSCC2)cc1)NC1CCCC1,Percent Effect,"30.3 µM, […]",-9.117%
O=C(Nc1ccc(CC(=O)N2CCCC2)cc1)NC1CC1,Percent Effect,"30.3 µM, […]",15.08%
O=C(Nc1ccc(CC(=O)N2CCSCC2)cc1)NC1CC1,Percent Effect,"30.3 µM, […]",50.93%
O=C1[C@H]2CC[C@H](CN(C3CSCCSC3)C2)N1Cc1cscn1,Percent Effect,"30 µM, 30.03 µM",-11.37%
Cc1ccccc1N1CC2(CCN(Cc3nccn3C)C2)CC1=O.O=C(O)C(F)(F)F (stereo not given),Percent Effect,"30.3 µM, […]",-1.583%
Cn1ccc(CN2CCCC23CCN(Cc2nccn2C)CC3)n1.O=C(O)C(F)(F)F.O=C(O)C(F)(F)F,Percent Effect,"30.3 µM, […]",27.16%
Cn1cc(N2CC3(CCN(Cc4nccn4C)C3)CC2=O)cn1.O=C(O)C(F)(F)F (stereo not given),Percent Effect,"30.3 µM, […]",58.91%
CN1CC(=O)N(c2cnn(C)c2)CC12CCN(Cc1nccn1C)C2.O=C(O)C(F)(F)F.O=C(O)C(F)(F)F (stereo not given),Percent Effect,"30 µM, 30.03 µM",3.871%
Cc1cccc(N2CC3(CCN(Cc4nccn4C)C3)CC2=O)c1.O=C(O)C(F)(F)F (stereo not given),Percent Effect,"30.3 µM, […]",24.22%
Cn1cc(CN2CCCC23CCN(Cc2nccn2C)CC3)cn1.O=C(O)C(F)(F)F.O=C(O)C(F)(F)F,Percent Effect,"30.3 µM, […]",22.67%
Cc1ccc(N2CC3(CCN(Cc4nccn4C)C3)CC2=O)s1.O=C(O)C(F)(F)F (stereo not given),Percent Effect,"30.3 µM, […]",55.03%
Cn1ccnc1CN1CCC2(CC(=O)N(c3ccsc3)C2)C1.O=C(O)C(F)(F)F (stereo not given),Percent Effect,"30.3 µM, […]",19.56%
CN(C)CCN1CCCC12CCN(Cc1nccn1C)CC2.O=C(O)C(F)(F)F.O=C(O)C(F)(F)F.O=C(O)C(F)(F)F,Percent Effect,"30.3 µM, […]",52.43%
OC(COCc1ccccc1Cl)CN1CCC(c2ccn[nH]2)CC1 (stereo not given),Percent Effect,30 µM,17.67%
O=C(Cc1csc(-c2ccsc2)n1)N1CCN(c2cnccn2)CC1,Percent Effect,30 µM,8.045%
Cc1cc(C(=O)N2CCn3cc(CN(C)C)nc3C2)no1,Percent Effect,"30.3 µM, […]",18.85%
CC(O)CN1CCN(C(=O)c2ccn(-c3ccc(F)cc3)n2)CC1 (stereo not given),Percent Effect,"30.3 µM, […]",-32.18%
Cn1ccc(C(=O)N2CCC(Cc3cnc4[nH]ccc4c3)CC2)n1,Percent Effect,"30 µM, 30.03 µM",27.84%
CO[C@@H]1CC[C@@H](N(C)C(=O)COc2ccc(F)cc2)[C@H]1O,Percent Effect,"30 µM, 30.03 µM",-20.57%
CCc1nn(-c2cc(Oc3cc(C)ccc3C)ncn2)c(N)c1C#N,Percent Effect,"30.3 µM, […]",55.59%
Cc1ccc(C)c(Oc2cc(-n3nc(C)c(C#N)c3N)nc(C)n2)c1,Percent Effect,"30.3 µM, […]",6.945%
CCc1nn(-c2cc(Oc3cc(C)ccc3C)nc(C)n2)c(N)c1C#N,Percent Effect,"30.3 µM, […]",18.36%
NCC(=O)N1CCCC(O)(CN2CCN(c3ccccc3)CC2)CC1 (stereo not given),Percent Effect,"30.3 µM, […]",24.84%
Clc1ccc(N2CCN(CCCN3CCCCC3)CC2)nc1,Percent Effect,"30.3 µM, […]",68.75%
Cc1nc(CN2CCN(Cc3nccn3C)CC2)no1,Percent Effect,"30 µM, 30.03 µM",11.72%
Cc1nc(CNC(=O)N2CCN(c3ccc(Cl)cn3)CC2)no1,Percent Effect,"30.3 µM, […]",-6.718%
CS(=O)(=O)CCN1CCN(c2ccc(Cl)cn2)CC1,Percent Effect,"30.3 µM, […]",0.04205%
Cc1nc(CN2CCN(c3ccc(Cl)cn3)CC2)no1,Percent Effect,"30.3 µM, […]",51.54%
CSCCCN1CCN(c2ccc(Cl)cn2)CC1,Percent Effect,"30.3 µM, […]",30.03%
O=C(NCCNc1ccc(C(F)(F)F)cn1)c1ccc(Br)cc1F,Percent Effect,"30 µM, 30.03 µM",-32.97%
CN(Cc1cn[nH]c1-c1ccc(F)cc1)C(=O)CCC1CC1,Percent Effect,"30.3 µM, […]",-4.143%
CCn1cc(CN2CCC(C3CCN(C)CC3)CC2)cc1C#N,Percent Effect,"30.3 µM, […]",8.451%
COc1ccc(/C=C/CN2CCCC3(C2)CN(C)C(=O)O3)cc1 (stereo not given),Percent Effect,"30.3 µM, […]",14.77%
COC[C@@]12CC[C@@H](N3CCOCC3)C[C@H]1CCN(c1cc(C)ccn1)C2,Percent Effect,"30.3 µM, […]",28.55%
CC(C)Cn1nc(-c2ccc(C(=O)O)cc2)cc1-c1ccc(F)cc1,Percent Effect,"30.3 µM, […]",41.19%
CCC(O)Cn1nc(-c2ccc(C(=O)O)cc2)cc1-c1ccc(F)cc1 (stereo not given),Percent Effect,"30.3 µM, […]",61.24%
CCC(O)Cn1nc(-c2ccc(C(=O)O)cc2)cc1-c1cccc(F)c1 (stereo not given),Percent Effect,"30.3 µM, […]",29.44%
Fc1cccc(N2CCc3ncnc(C4CC4)c3CC2)c1,Percent Effect,"30.3 µM, […]",15.99%
COCCCN1C(=O)CC[C@H]2CN(Cc3cc4ccccc4o3)CC[C@H]21,Percent Effect,"30.3 µM, […]",10.23%
CCN1CCC(NC(=O)NC2CCOc3ccc(Br)cc32)CC1 (stereo not given),Percent Effect,"30.3 µM, […]",1.839%
c1ccc(C2CN(C3CC3)CC3(CCN(Cc4ncc[nH]4)CC3)C2)cc1 (stereo not given),Percent Effect,"30.3 µM, […]",51.92%
CCN1CC(c2ccccc2)CC2(CCN(Cc3ncc[nH]3)CC2)C1 (stereo not given),Percent Effect,"30.3 µM, […]",35.04%
CN1CC(c2ccccc2)CC2(CCN(Cc3ncc[nH]3)CC2)C1 (stereo not given),Percent Effect,"30.3 µM, […]",16.63%
Cc1ccc(F)c(OC2(C(=O)O)CCN(C(=O)C3CCCC3)CC2)c1,Percent Effect,"30.3 µM, […]",24.64%
CCOC(C)c1nc(CN2CCN(Cc3cccnc3)CC2)cs1 (stereo not given),Percent Effect,"30.3 µM, […]",14.45%
Cc1nc(CN2C[C@@H]3CN(c4ncc(F)cn4)C[C@@H]3C2=O)cs1.O=C(O)C(F)(F)F,Percent Effect,"30.3 µM, […]",0.4282%
